# According to the supplement of paper PMC9950053:
# Where a name gives a salt, the structure may show the parent alone.
# System: Danio rerio larvae (5 dpf)
# Test: excitability (activity period 17 minus period 16, 1-s interval sound) minus DMSO control (percentage points); higher = more acoustic excitability than DMSO larvae
# Conditions: 10 µM; exposure time: 3 h pre-incubation + 3 h imaging
# Method: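 Wild-type 5 dpf zebrafish larvae (n=48 per drug, 96-well plates, 28.5 °C) were exposed to Tocris FDA-approved library compounds at 10 µM (0.1% DMSO) for 3 h before and 3 h during imaging. Images were taken every 6 s during visual (moving coloured lines) and acoustic stimuli, and larvae were tracked with the DeepLabCut-based Z-LaP Tracker. Each behavioural measure is the treated-group mean minus the DMSO vehicle control mean (n=844), in percentage points. This mapping covers compounds with 4-character plate codes.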
row,Compound,excitability
1,CC[C@@H](C(N)=O)N1CCCC1=O [Levetiracetam],1.58
2,C=CCN1C[C@H](C(=O)N(CCCN(C)C)C(=O)NCC)C[C@@H]2c3cccc4[nH]cc(c34)C[C@H]21 [Cabergoline],12.4
3,CN1C[C@H](C(=O)N[C@]2(C)O[C@@]3(O)[C@@H]4CCCN4C(=O)[C@H](Cc4ccccc4)N3C2=O)C[C@@H]2c3cccc4[nH]cc(c34)C[C@H]21 [Dihydroergotamine mesylate],0.33
4,CC(C)C[C@H]1C(=O)N2CCC[C@H]2[C@]2(O)O[C@](NC(=O)[C@@H]3C=C4c5cccc6[nH]c(Br)c(c56)C[C@H]4N(C)C3)(C(C)C)C(=O)N12 [Bromocriptine mesylate],18.2
5,N[C@@H]1C[C@H]1c1ccccc1 [Tranylcypromine hydrochloride],3.55
6,Cc1cccc([C@H](C)c2c[nH]cn2)c1C [Dexmedetomidine hydrochloride],5.7
7,O=c1[nH]c2ccccc2n1C1CCN(CCCC(c2ccc(F)cc2)c2ccc(F)cc2)CC1 [Pimozide],-0.377
8,COc1cc2c(cc1OC)C1CC(=O)C(CC(C)C)CN1CC2 (stereo unspecified) [Tetrabenazine],22.4
9,CCN(C)C(=O)Oc1cccc([C@H](C)N(C)C)c1 [Rivastigmine tartrate],3.52
10,C=C1C[C@@H]2[C@H](CC[C@]3(C)C(=O)CC[C@@H]23)[C@@]2(C)C=CC(=O)C=C12 [Exemestane],11.9
11,CC(O)(CS(=O)(=O)c1ccc(F)cc1)C(=O)Nc1ccc(C#N)c(C(F)(F)F)c1 (stereo unspecified) [Bicalutamide],3.42
